Compounds with a hit are over-represented: about 2.8% of the library has one in this group of screens.
NFkB SMM = binders of NF-kB p50 subunit, primary screen, biochemical, small molecule microarray, anti-His fluorescence. Nuclear factor NF-kappa-B p105 subunit (Homo sapiens), P19838. calls only. anti-His fluorescence binding. actives 1.3% (n = 17,000);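 active means spot fluorescence over background significantly raised, with a chance value under 7% in all four replicate spots of the compound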;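 further: probe protein is his-tagged human p50 processed subunit at 1 µg/ml; raw spot fluorescence signals with no normalization applied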
Target sequence (P19838 1-433 limits assumed): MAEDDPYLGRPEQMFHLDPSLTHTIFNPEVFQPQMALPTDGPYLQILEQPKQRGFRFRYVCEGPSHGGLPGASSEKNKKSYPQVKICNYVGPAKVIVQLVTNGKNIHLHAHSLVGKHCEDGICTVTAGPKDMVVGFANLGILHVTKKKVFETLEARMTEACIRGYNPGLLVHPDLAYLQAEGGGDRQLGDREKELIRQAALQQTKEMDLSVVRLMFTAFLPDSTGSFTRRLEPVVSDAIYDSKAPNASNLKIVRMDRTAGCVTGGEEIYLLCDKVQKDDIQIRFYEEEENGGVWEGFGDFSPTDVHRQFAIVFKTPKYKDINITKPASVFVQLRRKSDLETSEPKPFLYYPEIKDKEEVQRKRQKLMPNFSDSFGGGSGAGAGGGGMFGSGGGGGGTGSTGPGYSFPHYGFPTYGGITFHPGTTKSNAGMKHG
Myc binder = binders of human c-Myc, primary screen, biochemical, small molecule microarray, anti-His fluorescence; Myc proto-oncogene protein (Homo sapiens), P01106; His-c-Myc binding; calls only; actives 1.5% (n = 17,000); AID 624141, 2012;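 active means spot fluorescence over background with P-value below 7% in all four replicate spots, showing protein binding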;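 further: score is binary with 100 for all four spots passing and 0 otherwise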
p53 mut binder = binders of human mutant p53, primary screen, biochemical, small molecule microarray, anti-GST fluorescence; calls only; actives 0.4% (n = 17,000); small molecule microarray binding; AID 624136, 2012;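 active means compounds whose four printed spots each glow above background more than chance allows, each with a p-value under 7%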
STAT3 SMM = STAT3 binders, primary screen, biochemical, small molecule microarray, single point, set 2; Signal transducer and activator of transcription 3 (Homo sapiens), P40763; His-STAT3 binding, anti-His fluorescence; calls only; actives 0.2% (n = 17,000);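 active means compounds whose four printed spots each show fluorescence over background unusually high for their array block, chance value under 7%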
mut p53 react = mutant p53 pathway re-activators, primary screen, cell-based, SW480, luciferase, single point, HTS; SW480 PUMA-promoter luciferase, p53 mutant reactivation; activation, % at 9.98 µM; actives 1.5% (n = 28,000); AID 624151, 2012; in the data active means activation above about 52%
* hit, by the source's call; i = inactive; . = no result shown; + = active, no number.

SMILES | NFkB SMM | Myc binder | p53 mut binder | STAT3 SMM | mut p53 react
COc1ccc(C2CC(=O)c3ccc(OC)cc3O2)cc1 (stereo not given) | i | i | i | i | 97*
COc1ccc(C(=O)CC2(O)C(=O)N(Cc3ccccc3)c3ccc(Br)cc32)cc1[N+](=O)[O-] (stereo not given) | . | . | . | . | -5
Cc1ccc(C)c(OCCCCSc2ncccn2)c1Cl | i | i | i | i | 39
Oc1c(C(Nc2ccccn2)c2c(F)cccc2Cl)cc(Cl)c2cccnc12 (stereo not given) | . | . | . | . | -63
C[C@H]1CCCCO[C@@H](CN(C)S(=O)(=O)c2ccccc2)[C@@H](C)CN([C@@H](C)CO)C(=O)c2cc(N(C)C)ccc2O1 | i | i | i | i | -1
C[C@H](CO)N1C[C@H](C)[C@H](CN(C)S(=O)(=O)c2ccccc2)OCCCC[C@H](C)Oc2ccc(N(C)C)cc2C1=O | + | i | + | i | -2
CC(=O)Nc1cccc(NC(=O)c2cc(-c3ccccn3)nc3ccc(Cl)cc23)c1 | i | i | i | i | -31
COC(=O)CC(O)(CCCC(C)(C)O)C(=O)O[C@@H]1C(OC)=C[C@]23CCCN2CCc2cc4c(cc2[C@@H]13)OCO4 (stereo not given in full) | i | i | i | i | -77
CC(C)n1cnc2c(NCc3ccccc3)nc(NCCO)nc21 | . | . | . | . | 92*
Cc1cccc(OCCCn2c(CO)nc3ccccc32)c1 | . | . | . | . | 25
C[C@@H]1O[C@@H](O[C@H]2[C@H](O)[C@@H](O)[C@H](O[C@H]3[C@H](O[C@H]4CC[C@@]5(C)C(=CC[C@H]6C7C[C@@H]8O[C@]9(CC[C@@](C)(CO[C@@H]%10O[C@H](CO)[C@@H](O)[C@H](O)[C@H]%10O)O9)[C@H](C)C8[C@@]7(C)CCC65)C4)O[C@H](CO)[C@@H](O)[C@@H]3O)O[C@@H]2CO)[C@H](O)[C@H](O)[C@H]1O (stereo not given in full) | i | i | i | i | -92
Cc1ccc(NC(=O)c2ccc(S(=O)(=O)N3CC(C)CC(C)C3)cc2)c(C(=O)c2ccccc2)c1 (stereo not given) | . | . | . | . | -5
COc1cc2oc(-c3ccccc3)cc(=O)c2c(O)c1OC | i | i | i | i | 3
CC(C)c1onc(-c2c(Cl)cccc2Cl)c1COc1ccc(/C=C/c2cccc(C(=O)O)c2)c(Cl)c1 | i | i | i | i | 67*
Cc1ccc(NC(=O)COc2cc(C)c(Br)c(C)c2)c([N+](=O)[O-])c1 | . | . | . | . | 11
N#Cc1ccccc1NC(=O)CCCN1C(=O)c2ccccc2C1=O | . | . | . | . | 7
O=C(O)CCCC(=O)Nc1ccc(Br)cc1C(=O)O | + | + | i | i | 7
Brc1ccc(CNc2nc3ccccc3n2CCN2CCOCC2)cc1 | . | . | . | . | -12
Cc1ccc(C(C)C)c(OCC(=O)Nc2ncc(I)cc2C)c1 | . | . | . | . | 6
CCOC(=O)c1cccc(NC(=O)COc2ccc(Br)cc2)c1 | . | . | . | . | 2
Cc1ccc(S(=O)(=O)NC(Cc2c[nH]c3ccccc23)C(=O)O)cc1 (stereo not given) | i | i | i | i | -5
COc1cc(S(=O)(=O)n2nnc3ccccc32)c(OC)cc1Cl | i | + | i | i | 6
O=C(c1ccc(Cl)cc1)c1ccc(CSc2nnc(-c3ccccc3)o2)o1 | . | . | . | . | 3
C[C@@H]1CN([C@@H](C)CO)C(=O)c2cc(NC(=O)c3ccncc3)ccc2O[C@@H](C)CCCCO[C@@H]1CN(C)C(=O)CCC(F)(F)F | + | i | i | i | 1
COc1ccc(S(=O)(=O)N(C)CCc2ccccn2)cc1 | + | + | i | + | -8
SMILES | NFkB SMM | Myc binder | p53 mut binder | STAT3 SMM | mut p53 react
CC1OC(OC2C(CO)OC(OC(=O)[C@]34CCC(C)(C)CC3C3=CCC5[C@@]6(C)CC[C@H](OC7OC(C)C(OC8OCC(O)(COC9OCC(O)C(OC%10OCC(OC%11OCC(O)(CO)C%11O)C(O)C%10O)C9O)C8O)C(O)C7O)C(C)(C)C6CC[C@@]5(C)[C@]3(C)CC4)C(O)C2O)C(O)C(O)C1O (stereo not given in full) | + | + | i | i | -16
COc1cccc2cc(C(=O)Nc3cccc(Cn4cccn4)c3)c(=O)oc12 | i | i | i | i | 57*
C[C@@H]1CCCCO[C@@H](CN(C)Cc2ccccc2)[C@H](C)CN([C@@H](C)CO)C(=O)c2cc(NC(=O)CCCN(C)C)ccc2O1 | i | i | i | i | -4
CC(Oc1ccc(Br)cc1)C(=O)Nc1ccccc1[N+](=O)[O-] (stereo not given) | . | . | . | . | 10
CN1CCN(C(=O)CN(c2cccc3ccccc23)S(C)(=O)=O)CC1 | . | . | . | . | 22
Cc1ccc(S(=O)(=O)N(C)C[C@H]2OCCCC[C@H](C)Oc3ccc(NC(=O)NC4CCCCC4)cc3C(=O)N([C@H](C)CO)C[C@H]2C)cc1 | i | + | + | i | .
O=C(COc1ccc2ccccc2c1)Nc1ccc(O)cc1C(=O)O | . | . | . | . | 13
CC(C)OC(=O)c1cn(Cc2c(F)cccc2F)c2sc(-c3ccc(NC(=O)C(C)C)cc3)c(CN(C)Cc3ccccc3)c2c1=O | + | + | i | i | -51
COC(=O)c1ccccc1NC(=O)COc1ccc(C(C)C)cc1Br | . | . | . | . | 54*
C[C@H](CO)N1C[C@H](C)[C@H](CN(C)C(=O)CCC(F)(F)F)OCCCC[C@H](C)Oc2ccc(NC(=O)CCC(F)(F)F)cc2C1=O | + | + | i | i | -1
CC(C)(C)c1ccc(OCC(=O)Nc2ccccc2C(N)=O)c(Br)c1 | . | . | . | . | 85*
COc1ccc(C(=O)n2nc(-c3ccc(Cl)cc3)nc2NCc2ccco2)cc1OC | . | . | . | . | 80*
O=C(O)C1=C[C@H](c2ccc(C(F)(F)F)cc2)C[C@H](OCCCCO)O1 | i | i | i | + | .

Screening results as filed in PubChem BioAssay.
